Legend:
Settings in all cases: concentration: 1 μM, replicates: in singlicate; n = 1
[1] = system: CAMK2G
[2] = system: CAMK4
[3] = system: CAMKK1
[4] = system: CAMKK2
[5] = system: CASK
[6] = system: T1, CDC2L1
T1 construct: gene CDK11B

[7] = system: CDC2L2
[8] = system: T2, CDC2L5
T2 construct: gene CDK13

[9] = system: T3, CDK11
T3 construct: gene CDK19

[10] = system: CDK2
[11] = system: CDK3
[12] = system: CDK4-cyclinD1
[13] = system: CDK4-cyclinD3
[14] = system: CDK4
[15] = system: CDK5
[16] = system: CDK7
[17] = system: CDK8
[18] = system: CDK9
[19] = system: CDKL1
[20] = system: CDKL2
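Also: KINOMEscan kinase panel screen.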

| Compound | %Inh [1] [%] | %Inh [2] [%] | %Inh [3] [%] | %Inh [4] [%] | %Inh [5] [%] | %Inh [6] [%] | %Inh [7] [%] | %Inh [8] [%] | %Inh [9] [%] | %Inh [10] [%] | %Inh [11] [%] | %Inh [12] [%] | %Inh [13] [%] | %Inh [14] [%] | %Inh [15] [%] | %Inh [16] [%] | %Inh [17] [%] | %Inh [18] [%] | %Inh [19] [%] | %Inh [20] [%] |
| --- | --- | --- | --- | --- | --- | --- | --- | --- | --- | --- | --- | --- | --- | --- | --- | --- | --- | --- | --- | --- |
| CN1C(=O)C(Nc2cc(Cl)c(O)c(Cl)c2)=C(c2ccc(Cl)cc2)C1=O [SB-404321] | 0 | 0 | 0 | 0 | 14 | 0 | 0 | 0 | 9 | 0 | 0 | 0 | 0 | 23 | 4 | 0 | 41 | 0 | 0 | 7 |
| O=C1NC(=O)C(c2ccccc2)=C1Nc1cccc(O)c1 [SB-390534] | 13 | 0 | 0 | 0 | 1 | 0 | 0 | 1 | 0 | 2 | 6 | 0 | 0 | 0 | 0 | 0 | 0 | 0 | 1 | 11 |
| COc1cc2nccc(Nc3cccc(Oc4ccccc4)c3)c2cc1OC.Cl [GW284543] | 19 | 0 | 8 | 19 | 1 | 0 | 11 | 0 | 0 | 0 | 0 | 1 | 0 | 30 | 0 | 0 | 37 | 0 | 9 | 7 |
| Cc1cc(Nc2nc(-c3cccc(C)n3)nc3ccccc23)ccn1 [GW872411] | 0 | 0 | 0 | 0 | 7 | 0 | 0 | 0 | 0 | 0 | 0 | 0 | 0 | 0 | 0 | 0 | 0 | 0 | 17 | 0 |
| Nc1ncnc2c1ncn2-c1cccc(F)c1 [SKF-97560] | 0 | 0 | 0 | 0 | 47 | 1 | 15 | 23 | 0 | 0 | 0 | 27 | 13 | 30 | 0 | 0 | 0 | 0 | 0 | 0 |
| CCc1nc(-c2cccc(C)c2)c(-c2ccncc2)s1 | 0 | 0 | 0 | 0 | 0 | 0 | 3 | 0 | 0 | 0 | 8 | 6 | 0 | 0 | 3 | 0 | 0 | 7 | 33 | 4 |
| CCn1c(-c2ccoc2)nc2cnccc21 [SB-733887] | 6 | 0 | 4 | 4 | 3 | 0 | 6 | 0 | 0 | 4 | 23 | 5 | 29 | 0 | 0 | 60 | 33 | 0 | 0 | 16 |
| CCC(=O)c1c(-c2ccccc2)c2cc(Cl)ccc2c(=O)n1Cc1cc(S(C)(=O)=O)n(CCC(C)(C)O)n1 | 18 | 19 | 18 | 28 | 0 | 9 | 13 | 23 | 14 | 0 | 2 | 0 | 20 | 0 | 10 | 38 | 0 | 17 | 10 | 0 |
| COC(=O)c1c(-c2ccccc2)c2cc(C)ccc2c(=O)n1Cc1ccccc1 | 0 | 0 | 0 | 6 | 0 | 0 | 0 | 0 | 0 | 0 | 0 | 0 | 0 | 0 | 0 | 0 | 5 | 0 | 4 | 0 |
| Nc1nc(-c2ccccc2F)c(-c2ccnc3ccccc23)s1 [GW560459] | 10 | 0 | 10 | 4 | 0 | 0 | 8 | 0 | 0 | 0 | 0 | 11 | 0 | 32 | 0 | 0 | 39 | 0 | 0 | 26 |
| COc1ccc(-c2cc3c(C)nc(N)nc3n([C@H]3CC[C@H](OCCO)CC3)c2=O)cn1 | 0 | 5 | 5 | 0 | 0 | 11 | 0 | 0 | 34 | 0 | 0 | 0 | 0 | 0 | 19 | 14 | 0 | 4 | 10 | 0 |
| O=C(Nc1n[nH]c2cc(-c3ccccc3F)ccc12)C1CC1 [SB-733371] | 0 | 0 | 0 | 0 | 0 | 0 | 0 | 33 | 0 | 25 | 7 | 0 | 0 | 0 | 0 | 0 | 0 | 0 | 11 | 79 |
| COc1cc2ncn(-c3cc(OCCCc4ccccc4)c(C(N)=O)s3)c2cc1OC [GSK205189] | 29 | 0 | 3 | 17 | 52 | 0 | 3 | 0 | 0 | 0 | 1 | 0 | 0 | 0 | 0 | 0 | 4 | 0 | 5 | 7 |
| CCn1c(-c2nonc2N)nc2ccccc21 [SB-693162/GW549034] | 1 | 0 | 9 | 0 | 0 | 0 | 29 | 0 | 11 | 0 | 48 | 0 | 46 | 13 | 12 | 20 | 0 | 0 | 8 | 0 |
| Cl.NS(=O)(=O)c1cccc(Nc2cc(-c3ccc(F)cc3)n[nH]2)c1 [GW824645] | 0 | 2 | 0 | 0 | 20 | 0 | 0 | 0 | 3 | 5 | 29 | 0 | 0 | 0 | 0 | 1 | 0 | 5 | 3 | 0 |
| Cc1nnc(-c2ccc3ncn(-c4ccc(S(C)=O)cc4)c3c2)o1 (stereo not drawn) | 0 | 0 | 0 | 0 | 0 | 0 | 10 | 0 | 0 | 0 | 4 | 0 | 0 | 0 | 13 | 0 | 16 | 7 | 20 | 0 |
| Cc1ccc(Oc2ccc(Nc3ncnc4cc[nH]c34)cc2C)cn1 | 15 | 0 | 9 | 5 | 0 | 0 | 7 | 0 | 19 | 0 | 0 | 4 | 0 | 29 | 9 | 40 | 0 | 10 | 1 | 0 |
| COc1cc2ncn(-c3cc(OCc4ccncc4)c(C(N)=O)s3)c2cc1OC [GSK336313] | 18 | 0 | 0 | 22 | 7 | 0 | 23 | 0 | 0 | 0 | 10 | 0 | 18 | 0 | 0 | 2 | 0 | 0 | 5 | 15 |
| CCc1ccc(-c2ccc3c(c2)-c2nn(C)cc2S(=O)(=O)N3C)cc1 | 4 | 0 | 22 | 9 | 14 | 0 | 0 | 16 | 8 | 0 | 0 | 14 | 0 | 0 | 12 | 0 | 0 | 0 | 9 | 19 |
| OCCCNc1nccc(-c2c(-c3cccc(C(F)(F)F)c3)nn3cc(C(F)(F)F)ccc23)n1 [GW630813] | 17 | 0 | 5 | 12 | 2 | 0 | 9 | 0 | 2 | 25 | 1 | 0 | 0 | 29 | 0 | 0 | 15 | 0 | 0 | 7 |
| CN(C)c1cc(-c2ccc3c(N)n[nH]c3c2)nc(N)n1 [GSK2219329] | 19 | 0 | 0 | 9 | 0 | 0 | 22 | 0 | 0 | 10 | 0 | 0 | 0 | 0 | 0 | 0 | 0 | 0 | 7 | 11 |

Reference: article PMC5540273 (PLoS ONE, 2017)
